# Experimental data published in PubChem BioAssay.
# Calls of active or inactive are those of the source.
# Tests used:
# [1] = system: PRMT1 (protein arginine N-methyltransferase 1); assay: small molecules binding arginine methyltransferase PRMT1 – biochemical, small-molecule microarray, 635 nm fluorescence, primary screen (AID 1088); conditions: higher = more signal;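 also: binding of Prmt1 protein to compounds spotted on small-molecule microarray slides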
# [2] = growth effects on S. cerevisiae YJM789 – YJM789 clinical isolate, OD600, 24 h, basal, primary screen (AID 1089); conditions: higher = more signal, called active from +8 up or from −8 down;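 also: growth of clinical yeast isolate S. cerevisiae YJM 789 seeded 1000 cells per well; test concentration not given here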
# [3] = S. pombe growth modifiers, basal conditions – strain 972, OD600, 24 h, no modulator, primary screen (AID 1090);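 also: basal condition with compound alone and no growth modifier present; test concentration not given here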; conditions: S. pombe 972 growth, higher = more signal, called active from +8 up or from −8 down
# [4] = budding yeast growth modifiers under rapamycin – strain BY4716, OD600, 96 h, primary screen (AID 1091); also: test concentration not given here; conditions: S. cerevisiae BY4716 + rapamycin, higher = more signal, called active from +8 up or from −8 down
# [5] = target: Torsin-1A-interacting protein 2 (Homo sapiens) (UniProt Q8NFQ8); assay: small molecules binding lysate-expressed LULL1 – cell lysate, human LULL1 lysate, 635/667 nm fluorescence, primary screen (AID 1092); conditions: small-molecule microarray, hLULL1 lysate binding, 635 nm fluorescence; higher = more signal;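 also: probe is lysate of COS7 cells overexpressing human LULL1; score merges per-feature 667 nm fluorescence with signal-to-noise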
# [6] = optical density change of DRC41 E. coli – strain DRC41, OD650, 24 h, E. coli filamentation project, primary screen (AID 1093);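 also: MC1000 strain lacking acrAB efflux and sulA so SOS filamentation is blocked; test concentration not given here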; conditions: E. coli DRC41 growth, higher = more signal, called active from +8 up or from −8 down
# [7] = probe aLefty2 binding to arrayed compounds – biochemical, biotinylated probe, 635/667 nm fluorescence, primary screen (AID 1094); conditions: small-molecule microarray, higher = more signal;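 also: score merges spot fluorescence near 667 nm with spot signal-to-noise ratio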
# [8] = system: Noggin (protein binding on small-molecule microarray); assay: small molecules binding Noggin protein – biochemical, 635/667 nm fluorescence, primary screen (AID 1095); conditions: 635 nm fluorescence, higher = more signal;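 also: score merges 667 nm feature fluorescence with signal to noise over triplicate slides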
# [9] = target: Neurogenic locus notch homolog protein 3 (Homo sapiens) (UniProt Q9UM47); assay: small molecules binding NOTCH3 protein – biochemical, 635/667 nm fluorescence, primary screen (AID 1096); conditions: small-molecule microarray, 635 nm fluorescence, higher = more signal
# [10] = probe aEGFR binding to arrayed compounds – biochemical, biotinylated probe, 635/667 nm fluorescence, primary screen (AID 1097); conditions: small-molecule microarray, higher = more signal;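 also: probe is a biotinylated anti-EGFR antibody binding compounds printed on slides; score combines fluorescence near 667 nm and signal to noise of each spot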
# [11] = system: Plasmodium falciparum Sir2 (PF13_0152, Sir2A); assay: Plasmodium falciparum Sir2A binding compounds – biochemical, small-molecule microarray, 635 nm fluorescence, primary screen (AID 1098); conditions: fluorescence 635 nm, higher = more signal;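 also: score merges spot fluorescence intensity with its signal-to-noise ratio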
# [12] = probe aDKK1 binding to arrayed compounds – biochemical, biotinylated probe, 635/667 nm fluorescence, primary screen (AID 1099); conditions: small-molecule microarray, higher = more signal;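 also: score merges 667nm spot fluorescence with signal to noise across triplicate slides; reference of the scale not given here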
# [13] = probe aCHRDL2 binding to arrayed compounds – biochemical, biotinylated probe, 635/667 nm fluorescence, primary screen (AID 1100); conditions: small-molecule microarray, higher = more signal
# [14] = change in splice reporter luminescence, either direction, cell-based, HEK293, spliceosome inhibition project, primary screen (AID 1101); conditions: HEK293 splicing luciferase reporter, 24 h, higher = more signal, called active from +8 up or from −8 down;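 also: HEK293 cells carrying a splicing-competent luciferase reporter gene; test concentration not given here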
# [15] = target: Fibroblast growth factor 10 (Homo sapiens) (UniProt O15520); assay: compounds binding fibroblast growth factor 10 – biochemical, small-molecule microarray, 635 nm fluorescence, primary screen (AID 1102); conditions: FGF10 binding, fluorescence 635 nm, higher = more signal
# [16] = system: glycogen synthase kinase-3 (GSK3A per assay name; protocol says GSK3B); assay: compounds binding glycogen synthase kinase-3 – biochemical, small-molecule microarray, 635 nm fluorescence, GSK3A, primary screen (AID 1103); conditions: fluorescence 635 nm, higher = more signal; also: the record names both GSK3A and GSK3B
# [17] = target: Epidermal growth factor receptor (Homo sapiens) (UniProt P00533); assay: compounds binding epidermal growth factor receptor – biochemical, small-molecule microarray, 635 nm fluorescence, primary screen (AID 1104); conditions: EGFR binding, higher = more signal;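 also: score merges 667 nm emission intensity with spot signal to noise over triplicate slides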
# [18] = target: Follistatin-related protein 3 (Homo sapiens) (UniProt O95633); assay: compounds binding follistatin-related protein 3 – biochemical, small-molecule microarray, 635 nm fluorescence, primary screen (AID 1105); conditions: FSTL3 binding, higher = more signal;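 also: score merges emission near 667 nm and signal to noise per printed spot across three slides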
# [19] = target: Dickkopf-related protein 1 (Homo sapiens) (UniProt O94907); assay: small molecules binding DKK1 protein – biochemical, small-molecule microarray, 635 nm fluorescence scan, primary screen (AID 1106); conditions: higher = more signal;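 also: score merges emission near 667 nm with signal to noise over three replicate slides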
# [20] = system: Inhibin beta A chain (activin A); assay: small molecules binding activin A – biochemical, small-molecule microarray, 635 nm fluorescence scan, primary screen (AID 1107); conditions: INHBA, higher = more signal;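 also: mouse activin A protein probed at 4.33 µg/mL on printed slides; score merges bound-protein fluorescence near 667 nm with spot signal-to-noise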
# Chain of Dickkopf-related protein 1 (Homo sapiens) (O94907 whole entry, looked up): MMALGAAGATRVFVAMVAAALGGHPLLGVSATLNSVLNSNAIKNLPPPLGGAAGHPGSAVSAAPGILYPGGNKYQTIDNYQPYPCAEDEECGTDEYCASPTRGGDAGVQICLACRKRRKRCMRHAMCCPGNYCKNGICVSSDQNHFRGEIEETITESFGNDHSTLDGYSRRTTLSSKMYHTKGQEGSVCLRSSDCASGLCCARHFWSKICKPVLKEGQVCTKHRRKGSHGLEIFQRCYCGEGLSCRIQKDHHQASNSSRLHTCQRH
# Chain of Neurogenic locus notch homolog protein 3 (Homo sapiens) (Q9UM47 whole entry, looked up): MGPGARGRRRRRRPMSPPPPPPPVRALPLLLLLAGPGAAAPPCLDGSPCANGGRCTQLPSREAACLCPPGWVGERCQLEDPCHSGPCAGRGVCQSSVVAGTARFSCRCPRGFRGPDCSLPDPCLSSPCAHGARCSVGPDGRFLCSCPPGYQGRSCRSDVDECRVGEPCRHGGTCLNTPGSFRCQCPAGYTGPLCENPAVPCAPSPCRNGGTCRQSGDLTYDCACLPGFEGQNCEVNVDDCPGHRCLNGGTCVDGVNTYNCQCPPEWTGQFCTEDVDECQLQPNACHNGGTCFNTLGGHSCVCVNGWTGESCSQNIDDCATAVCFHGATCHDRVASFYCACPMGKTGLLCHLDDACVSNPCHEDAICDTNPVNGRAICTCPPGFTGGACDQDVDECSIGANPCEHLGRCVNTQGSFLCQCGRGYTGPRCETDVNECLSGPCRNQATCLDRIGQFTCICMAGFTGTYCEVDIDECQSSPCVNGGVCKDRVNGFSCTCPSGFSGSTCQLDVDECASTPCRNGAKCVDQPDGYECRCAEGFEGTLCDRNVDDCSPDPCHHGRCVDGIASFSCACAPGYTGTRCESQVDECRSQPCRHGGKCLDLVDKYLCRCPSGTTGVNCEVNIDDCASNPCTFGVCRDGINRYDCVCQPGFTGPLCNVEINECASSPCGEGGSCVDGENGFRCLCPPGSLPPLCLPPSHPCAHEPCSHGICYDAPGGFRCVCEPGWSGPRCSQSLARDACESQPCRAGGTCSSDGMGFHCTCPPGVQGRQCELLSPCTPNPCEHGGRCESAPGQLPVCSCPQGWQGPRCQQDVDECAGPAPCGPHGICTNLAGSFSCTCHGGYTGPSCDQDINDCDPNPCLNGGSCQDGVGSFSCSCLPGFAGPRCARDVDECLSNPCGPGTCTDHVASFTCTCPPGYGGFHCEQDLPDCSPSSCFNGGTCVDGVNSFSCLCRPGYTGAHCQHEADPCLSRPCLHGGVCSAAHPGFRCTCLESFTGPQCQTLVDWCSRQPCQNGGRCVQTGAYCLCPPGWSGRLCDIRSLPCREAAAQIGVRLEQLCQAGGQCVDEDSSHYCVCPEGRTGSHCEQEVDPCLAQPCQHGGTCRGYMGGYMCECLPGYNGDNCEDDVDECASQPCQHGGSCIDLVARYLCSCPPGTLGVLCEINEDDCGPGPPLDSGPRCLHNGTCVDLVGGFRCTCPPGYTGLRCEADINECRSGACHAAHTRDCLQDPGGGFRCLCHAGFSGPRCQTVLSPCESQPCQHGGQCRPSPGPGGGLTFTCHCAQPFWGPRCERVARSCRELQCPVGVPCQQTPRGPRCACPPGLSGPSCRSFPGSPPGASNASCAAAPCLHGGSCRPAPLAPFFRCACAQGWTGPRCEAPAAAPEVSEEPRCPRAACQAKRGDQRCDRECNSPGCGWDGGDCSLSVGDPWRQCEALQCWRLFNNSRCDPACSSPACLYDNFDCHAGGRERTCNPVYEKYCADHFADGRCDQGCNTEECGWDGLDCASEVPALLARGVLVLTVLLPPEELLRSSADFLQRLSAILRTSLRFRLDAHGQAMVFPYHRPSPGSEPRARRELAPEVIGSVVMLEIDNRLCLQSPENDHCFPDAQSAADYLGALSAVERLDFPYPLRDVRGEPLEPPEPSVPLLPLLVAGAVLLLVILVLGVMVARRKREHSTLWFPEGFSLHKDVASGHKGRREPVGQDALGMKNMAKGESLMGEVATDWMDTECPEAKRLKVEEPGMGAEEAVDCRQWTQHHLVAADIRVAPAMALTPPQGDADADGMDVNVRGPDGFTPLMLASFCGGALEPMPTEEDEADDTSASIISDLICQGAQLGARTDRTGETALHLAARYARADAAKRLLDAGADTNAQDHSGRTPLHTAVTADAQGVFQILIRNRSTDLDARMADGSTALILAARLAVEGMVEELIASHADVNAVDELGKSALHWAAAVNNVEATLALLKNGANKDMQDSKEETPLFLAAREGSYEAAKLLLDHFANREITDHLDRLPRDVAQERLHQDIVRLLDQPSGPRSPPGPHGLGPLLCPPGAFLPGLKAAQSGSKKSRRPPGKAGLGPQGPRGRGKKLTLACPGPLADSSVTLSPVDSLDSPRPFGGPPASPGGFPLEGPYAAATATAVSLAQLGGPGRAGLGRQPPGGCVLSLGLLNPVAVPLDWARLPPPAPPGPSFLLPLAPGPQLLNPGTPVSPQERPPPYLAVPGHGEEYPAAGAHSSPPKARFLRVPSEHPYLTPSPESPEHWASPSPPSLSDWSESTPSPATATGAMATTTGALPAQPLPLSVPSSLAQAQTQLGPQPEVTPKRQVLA
# Chain of Epidermal growth factor receptor (Homo sapiens) (P00533 whole entry, looked up): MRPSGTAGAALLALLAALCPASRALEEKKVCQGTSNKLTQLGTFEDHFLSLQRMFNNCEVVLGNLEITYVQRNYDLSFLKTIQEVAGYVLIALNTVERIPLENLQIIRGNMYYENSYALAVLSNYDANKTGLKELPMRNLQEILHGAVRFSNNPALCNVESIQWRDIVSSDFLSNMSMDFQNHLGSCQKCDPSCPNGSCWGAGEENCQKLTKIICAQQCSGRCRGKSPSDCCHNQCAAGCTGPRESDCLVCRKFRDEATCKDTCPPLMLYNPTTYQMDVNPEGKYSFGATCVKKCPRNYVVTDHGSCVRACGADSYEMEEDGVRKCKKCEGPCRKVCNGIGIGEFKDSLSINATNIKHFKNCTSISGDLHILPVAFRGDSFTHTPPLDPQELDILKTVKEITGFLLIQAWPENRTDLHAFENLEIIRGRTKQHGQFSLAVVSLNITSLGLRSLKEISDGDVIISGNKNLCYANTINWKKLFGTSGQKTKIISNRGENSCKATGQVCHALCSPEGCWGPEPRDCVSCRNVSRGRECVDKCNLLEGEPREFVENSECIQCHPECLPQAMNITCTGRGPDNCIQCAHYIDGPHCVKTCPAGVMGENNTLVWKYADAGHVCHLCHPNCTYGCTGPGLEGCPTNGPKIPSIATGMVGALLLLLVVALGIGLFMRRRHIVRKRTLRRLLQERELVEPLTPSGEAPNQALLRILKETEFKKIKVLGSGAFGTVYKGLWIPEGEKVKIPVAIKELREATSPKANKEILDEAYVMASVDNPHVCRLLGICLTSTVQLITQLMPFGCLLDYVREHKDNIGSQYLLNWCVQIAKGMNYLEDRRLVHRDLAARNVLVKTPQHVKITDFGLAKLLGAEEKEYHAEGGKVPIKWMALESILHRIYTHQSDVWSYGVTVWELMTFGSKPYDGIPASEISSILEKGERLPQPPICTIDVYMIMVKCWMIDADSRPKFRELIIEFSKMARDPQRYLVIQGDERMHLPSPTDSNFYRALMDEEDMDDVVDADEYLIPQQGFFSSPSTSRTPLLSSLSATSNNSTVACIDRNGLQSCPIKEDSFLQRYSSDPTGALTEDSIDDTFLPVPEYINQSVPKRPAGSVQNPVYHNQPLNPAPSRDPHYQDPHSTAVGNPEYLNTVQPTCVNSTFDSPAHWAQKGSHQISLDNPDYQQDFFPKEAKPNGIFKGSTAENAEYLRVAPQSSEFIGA
# Chain of Torsin-1A-interacting protein 2 (Homo sapiens) (Q8NFQ8 whole entry, looked up): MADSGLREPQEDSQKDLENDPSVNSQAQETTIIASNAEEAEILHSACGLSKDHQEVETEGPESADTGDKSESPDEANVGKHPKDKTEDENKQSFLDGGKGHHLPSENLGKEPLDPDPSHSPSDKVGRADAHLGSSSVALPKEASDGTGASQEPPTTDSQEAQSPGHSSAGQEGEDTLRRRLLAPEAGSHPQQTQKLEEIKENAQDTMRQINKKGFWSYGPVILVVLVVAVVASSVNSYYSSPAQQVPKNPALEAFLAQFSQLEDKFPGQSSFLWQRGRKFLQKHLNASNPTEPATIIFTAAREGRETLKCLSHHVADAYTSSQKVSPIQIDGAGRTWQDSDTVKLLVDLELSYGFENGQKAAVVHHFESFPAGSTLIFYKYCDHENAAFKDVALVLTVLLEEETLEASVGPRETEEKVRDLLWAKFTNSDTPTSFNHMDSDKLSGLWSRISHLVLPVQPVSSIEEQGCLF
# Chain of Follistatin-related protein 3 (Homo sapiens) (O95633 whole entry, looked up): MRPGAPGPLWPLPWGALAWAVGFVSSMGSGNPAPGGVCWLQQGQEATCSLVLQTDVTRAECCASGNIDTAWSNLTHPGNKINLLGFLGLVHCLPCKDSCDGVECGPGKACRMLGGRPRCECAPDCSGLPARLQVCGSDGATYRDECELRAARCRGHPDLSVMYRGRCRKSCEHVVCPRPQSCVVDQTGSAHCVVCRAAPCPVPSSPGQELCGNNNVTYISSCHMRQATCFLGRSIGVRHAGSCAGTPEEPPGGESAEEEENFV
# Chain of Fibroblast growth factor 10 (Homo sapiens) (O15520 whole entry, looked up): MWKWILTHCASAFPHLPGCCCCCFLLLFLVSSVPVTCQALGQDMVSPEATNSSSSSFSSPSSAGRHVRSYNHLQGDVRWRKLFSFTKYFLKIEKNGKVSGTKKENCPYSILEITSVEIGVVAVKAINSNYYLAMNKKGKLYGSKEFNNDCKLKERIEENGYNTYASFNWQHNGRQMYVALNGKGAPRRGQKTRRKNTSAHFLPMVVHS
Structure (SMILES),composite z-score [1],z-score [2],z-score [3],z-score [4],composite z-score [5],z-score [6],composite z-score [7],composite z-score [8],composite z-score [9],composite z-score [10],composite z-score [11],composite z-score [12],composite z-score [13],z-score [14],composite z-score [15],composite z-score [16],composite z-score [17],composite z-score [18],composite z-score [19],composite z-score [20]
CN(C)C(=O)[C@@]1(CCS(=O)(=O)c2ccccc2)N=C(c2ccc(OCCCO)cc2)O[C@H]1c1ccccc1N=[N+]=[N-],1.55,-1.01 (inactive),-0.173 (inactive),0.914 (inactive),3.1,0.635 (inactive),0.0554,0.987,1.11,-0.0168,1.44,0.466,0.817,-0.445 (inactive),1.36,1.29,0.193,1.03,-0.0735,0.786
COCCOC(=O)N1C(=O)[C@@]2(c3cc(C#CC4(O)CCCCCC4)ccc31)[C@H](c1ccc(OCCO)cc1)N1[C@H](c3ccccc3)[C@H](c3ccccc3)OC(=O)[C@H]1[C@@H]2C(=O)N1CCCCCCC1,1.55,1.42 (inactive),0.598 (inactive),3.68 (inactive),3.09,0.436 (inactive),1.15,1.82,1.11,0.753,1.74,1.63,0.965,-1.55 (inactive),1.35,1.32,0.825,1.51,0.988,1.74
O=C1O[C@@H](c2ccccc2)[C@@H](c2ccccc2)N2[C@@H](c3ccc(O)cc3)[C@]3(C(=O)Nc4ccc(C#CC5=CCCCC5)cc43)[C@@H](C(=O)N3CCCCCCC3)[C@H]12,1.54,-1.67 (inactive),-0.604 (inactive),0.694 (inactive),3.44,1.09 (inactive),1.22,1.16,1.02,0.465,1.6,1.53,1.25,-1.28 (inactive),0.66,1.29,0.623,1.35,0.485,1.79
[N-]=[N+]=Nc1ccccc1[C@@H]1OC(c2ccc(OCCCO)cc2)=N[C@]1(Cc1ccccc1)C(N)=O,-0.0138,0.622 (inactive),-1.21 (inactive),-0.026 (inactive),2.04,1.74 (inactive),0.0529,-0.231,0.383,0.224,0.807,0.818,0.578,0.336 (inactive),-0.121,-0.235,-0.236,-0.294,-0.205,0.982
NCCCC[C@@H]1NC(=O)[C@H]2C[C@@H](C(=O)NCc3ccc(F)cc3)[C@@H](c3ccc(O)cc3)N2C1=O,1.3,0.804 (inactive),0.368 (inactive),0.656 (inactive),3.3,-0.656 (inactive),0.726,1.09,0.997,0.149,1.6,0.831,1.07,0.374 (inactive),0.186,1.33,0.117,1,0.496,1.2
